Reference: PubChem BioAssay (NCATS)
Results filed as inconclusive are left out. The source made the active and inactive calls. Unless noted, calls come from the whole dose curve; as a rule, active = well fitted curve in the direction sought with a large enough effect; inconclusive = small, poorly fitted or top-dose-only effect, or another doubt; inactive = no such curve, though single readings can be large; an effect the other way counts as inactive or inconclusive.

What was measured:
[1] = target: Thioredoxin reductase 1, cytoplasmic (Rattus norvegicus) (UniProt O89049); assay: qHTS Assay for Substrates of Mammalian Selenoprotein Thioredoxin Reductase 1 (TrxR1) (AID 488772);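 note: NADPH fluorescence in the first read after selenite addition and not the 8 min delta; series mostly up to about 57 µM; 0% is about no effect; a drop in NADPH fluorescence below the no-compound background marks a TrxR1 substrate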
Procedure, shortened: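 Quantitative HTS in Tris-HCl buffer at pH 7.5 with EDTA and Tween-20, using rat TrxR1, 400 uM NADPH and 400 uM selenite (final). A fall in initial NADPH fluorescence relative to background marked substrate behaviour.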

[2] = target: Thioredoxin reductase 1, cytoplasmic (Rattus norvegicus) (UniProt O89049); assay: qHTS Assay for Inhibitors of Mammalian Selenoprotein Thioredoxin Reductase 1 (TrxR1) (AID 488773); conditions: Potency: inhibition;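 note: drop in NADPH fluorescence over an 8 min run after selenite addition; series mostly up to about 57 µM; % is set by controls: 0 for no effect and ±100 for the full control effect; nearly all actives have a fitted effect of over 40% in size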
Procedure, shortened: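 Steps: enzyme (90 nM) plus NADPH (400 uM final), 5 min at ~22 deg C; compound added, 15 min; selenite (400 uM final) added; fluorescence followed for 8 min. Concentration-response curves derived from the normalized delta values.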

[3] = target: Flap endonuclease 1 (Homo sapiens) (UniProt P39748); assay: qHTS Validation Assay for the Inhibitors of Human Flap endonuclease 1 (FEN1) (AID 488816); note: % is set by controls: 0 for no effect and ±100 for the full control effect
Procedure, shortened: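 Human FEN1 (10 nM) preincubated 15 min at room temperature with compounds, then flap DNA substrate added at 50 nM final. Fluorescence read at 0 and 15 min; concentration-response fitted with four-parameter Hill equation.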

[4] = target: M-phase phosphoprotein 8 (Homo sapiens) (UniProt Q99549); assay: qHTS Validation Assay for Inhibitors for MPP8 Chromodomain Interactions with Methylated Histone Tails (AID 488949);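 note: AlphaScreen signal from MPP8 chromodomain bound to biotinylated H3K9me3 peptide; top concentration of the series differs between compounds; % is set by controls: 0 for no effect and ±100 for the full control effect; nearly all actives have a fitted effect of over 55% in size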
Procedure, shortened: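 MPP8 (50 nM) was preincubated with biotinylated H3(1-18)K9me3 peptide (50 nM) in PBS pH 7.4, 0.01% Tween-20 for 30 min at room temperature, then with compounds for 30 min; binding was detected by AlphaScreen.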

[5] = target: Chromobox protein homolog 1 (Homo sapiens) (UniProt P83916); assay: qHTS Validation Assay for Inhibitors of HP1-beta Chromodomain Interactions with Methylated Histone Tails (AID 488953);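 note: loss of AlphaScreen luminescence from HP1-beta binding biotinylated H3K9me3 peptide; series mostly up to about 110 µM; % is set by controls: 0 for no effect and ±100 for the full control effect; nearly all actives have a fitted effect of over 50% in size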
Procedure, shortened: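 HP1-beta (50 nM) preformed 30 min with biotinylated H3(1-18)K9me3 peptide (50 nM) in PBS pH 7.4, 0.01% Tween-20. Compounds added for 30 min at room temperature. Complex disruption read by AlphaScreen with streptavidin donor/nickel chelate acceptor beads (10 ug/mL each).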

[6] = target: Methanococcus maripaludis chaperonin (MmCpn) (UniProt Q6LX38); assay: High-Throughput Screening for Modulators of Cytosolic Chaperonin Activity: MmCpn Primary Screen (AID 488978);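 note: 50 nM MmCpn enzyme hydrolysing 30 µM ATP at 37 °C; 0% is about no effect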
Procedure, shortened: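 MmCpn (50 nM final) was preincubated with compound 5 min at RT, then 30 uM ATP (final) was added and the reaction ran 10 min at 37C. ADP produced was detected by Transcreener HTRF (ex 320 nm; em 590/665 nm).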

[7] = target: D(1A) dopamine receptor (Homo sapiens) (UniProt P21728); assay: HTS Assay for Allosteric Agonists of the Human D1 Dopamine Receptor: Primary Screen for Potentiators (AID 488982); note: 0% is about no effect
Procedure, shortened: (§1)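 Tetracycline-induced HEK293 Trex D1 cells with forced coupling to calcium, loaded with no-wash calcium dye; kinetic fluorescence read 180 s after compound addition for agonism, then a further 180 s after an EC20 dopamine challenge for potentiation.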

[8] = target: D(1A) dopamine receptor (Homo sapiens) (UniProt P21728); assay: HTS Assay for Allosteric Agonists of the Human D1 Dopamine Receptor: Primary Screen for Antagonists (AID 488983);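 note: calcium flux response to an EC80 dopamine challenge measured with no-wash dye; % is set by controls: 0 for no effect and ±100 for the full control effect; nearly all actives have a fitted effect of over 65% in size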
Procedure, shortened: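 Tetracycline-induced HEK293 T-REx D1 line, force-coupled to calcium flux, read with no-wash calcium dye. Compound added after 10 s baseline, read 180 s for agonism, then EC80 dopamine added and read a further 180 s.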

[9] = Validation screen for small molecules that induce genotoxicity in human embryonic kidney (HEK293T) cells expressing luciferase-tagged ELG1 (AID 493106); note: 0% is about no effect
Procedure, shortened: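 HEK293T cells expressing luciferase-tagged ELG1, 2,000 cells/well, exposed to compound 16 hr at 37 °C, 5% CO2. Luciferase read after ONE-Glo, 30 min at room temperature; increased signal indicates genetic stress.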

[10] = target: ATPase family AAA domain-containing protein 5 (Homo sapiens) (UniProt Q96QE3); assay: Validation screen for small molecules that inhibit ELG1-dependent DNA repair in human embryonic kidney (HEK293T) cells expressing luciferase-tagged ELG1 (AID 493107);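 note: cells co-treated with the DNA-damaging agent 5-fluorouridine alongside compound; series mostly up to about 46 µM; % is set by controls: 0 for no effect and ±100 for the full control effect; inhibitors lower the ELG1-luciferase luminescence signal; nearly all actives have a fitted effect of over 70% in size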
Procedure, shortened: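 HEK293T cells expressing luciferase-tagged ELG1, 2,000 per well, treated with 5-fluorouridine plus compound for 16 h at 37 C. ONE-Glo luminescence after 30 min at room temperature reports ELG1 reporter level.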

[11] = Nrf2 qHTS screen for inhibitors: Validation (AID 493153; active = well fitted inhibition curve with a large enough effect in the main read-out, with a control signal flat, not every such curve was filed as active); conditions: Potency: luciferase luminescence; viability change: measured here: cytotoxicity max response
Procedure, shortened: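 A549 cells carrying ARE-firefly luciferase reporter, 5000 cells/well in 5% FBS OPTI-MEM, treated with compound over a concentration series for 18-24 h at 37 C. Luciferase luminescence gave Nrf2 activity; CellTiter-Fluor fluorescence gave viability.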

[12] = qHTS for Inhibitors of Cell Surface uPA Generation: Validation Assay (AID 493164); note: 0% is about no effect
Procedure, shortened: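 RAW 264.7 cells (4000/well) were plated overnight, then exposed for 18 h at 37 C, 5% CO2 to compounds in a 7-point 1:5 titration (2.45 nM–38.3 uM final). Intracellular ATP was read by ATP-Lite luminescence.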

[13] = target: Transient receptor potential cation channel subfamily V member 1 (Homo sapiens) (UniProt Q8NER1); assay: HTS Assay for Compounds that Act as Enhancers of the Vanilloid Receptor 1 (AID 488979); note: 0% is about no effect
Procedure, shortened: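 TRPV1 cells loaded with Fluo-8 calcium dye; compound added and Ca2+ signal (ex 480/em 520 nm) followed 3 min, then capsaicin at EC20 added and read 2 more min to detect enhancement.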

[14] = target: D(1A) dopamine receptor (Homo sapiens) (UniProt P21728); assay: HTS Assay for Allosteric Agonists of the Human D1 Dopamine Receptor: Primary Screen for Agonists (AID 488981); note: 0% is about no effect
Procedure, shortened: as §1

[15] = Validation screen for small molecules that induce DNA re-replication in SW480 colon adenocarcinoma cells (AID 504364); note: 0% is about no effect
Procedure, shortened: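 SW480 cells (250/well) exposed 48 h at 37 C, 5% CO2, then Hoechst-stained 40 min. Nuclear DNA content imaged by fluorescence scanning (405 nm excitation, 500-530 nm emission); re-replication scored as increased nuclei with elevated intensity.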

[16] = target: Thyrotropin receptor (Homo sapiens) (UniProt P16473); assay: qHTS Assay for Antagonists of the Thyroid Stimulating Hormone Receptor (AID 488980); note: series mostly up to about 58 µM; 0% is about no effect
Procedure, shortened: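 HEK293 cells transfected with human TSHR, suspended in HEPES-buffered HBSS with 70 uM RO 20-1724, were treated with compounds plus TSH at EC80 (4 nM final). cAMP was measured by competitive HTRF (cryptate anti-cAMP antibody, cAMP-d2 acceptor).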

[17] = target: Thyrotropin-releasing hormone receptor (Homo sapiens) (UniProt P34981); assay: qHTS for Small Molecule Agonists and Allosteric Enhancers of Human TRH Receptor: Validation Screen for Agonists (AID 493127;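 active = calcium activation more than 3 SD above the typical response in the agonist read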; note: 0% is about no effect); conditions: TRH receptor agonist cell assay; at 2 µM; stronger effect = higher value
Procedure, shortened: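 TRHR cells loaded with fluo-8 calcium dye; FDSS kinetic fluorescence (Ex 480/Em 530) read at 1 s/cycle after 23 nL compound addition. Agonist-mode calcium response recorded before the 10 nM TRH (EC20) addition.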

[18] = target: Galactokinase (Homo sapiens) (UniProt P51570); assay: qHTS Validation Assay for Inhibitors of Human Galactokinase (GALK) (AID 493189); note: 0% is about no effect
Procedure, shortened: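 GALK (5 nM) with 35 uM ATP and 100 uM galactose in HEPES pH8.0, MgCl2, NaCl, DTT, BSA; 1 h at room temperature. Residual ATP read by Kinase-Glo Plus luminescence after 10 min.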

Sequence of Methanococcus maripaludis chaperonin (MmCpn) (Q6LX38 1-543): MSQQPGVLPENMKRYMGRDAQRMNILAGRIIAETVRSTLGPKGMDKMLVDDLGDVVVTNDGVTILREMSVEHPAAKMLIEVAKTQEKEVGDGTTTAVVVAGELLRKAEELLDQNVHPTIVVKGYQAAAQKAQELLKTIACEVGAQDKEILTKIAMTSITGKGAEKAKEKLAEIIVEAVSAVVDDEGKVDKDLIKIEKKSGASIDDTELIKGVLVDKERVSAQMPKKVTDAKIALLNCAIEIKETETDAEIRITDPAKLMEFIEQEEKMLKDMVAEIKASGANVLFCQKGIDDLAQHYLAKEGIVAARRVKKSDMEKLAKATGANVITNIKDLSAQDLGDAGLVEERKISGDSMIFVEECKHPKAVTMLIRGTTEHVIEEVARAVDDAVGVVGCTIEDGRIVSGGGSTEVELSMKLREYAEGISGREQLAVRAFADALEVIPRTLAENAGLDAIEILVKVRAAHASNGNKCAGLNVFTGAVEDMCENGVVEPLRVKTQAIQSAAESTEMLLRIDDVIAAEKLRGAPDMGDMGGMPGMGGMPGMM
Sequence of D(1A) dopamine receptor (Homo sapiens) (P21728 whole entry, looked up): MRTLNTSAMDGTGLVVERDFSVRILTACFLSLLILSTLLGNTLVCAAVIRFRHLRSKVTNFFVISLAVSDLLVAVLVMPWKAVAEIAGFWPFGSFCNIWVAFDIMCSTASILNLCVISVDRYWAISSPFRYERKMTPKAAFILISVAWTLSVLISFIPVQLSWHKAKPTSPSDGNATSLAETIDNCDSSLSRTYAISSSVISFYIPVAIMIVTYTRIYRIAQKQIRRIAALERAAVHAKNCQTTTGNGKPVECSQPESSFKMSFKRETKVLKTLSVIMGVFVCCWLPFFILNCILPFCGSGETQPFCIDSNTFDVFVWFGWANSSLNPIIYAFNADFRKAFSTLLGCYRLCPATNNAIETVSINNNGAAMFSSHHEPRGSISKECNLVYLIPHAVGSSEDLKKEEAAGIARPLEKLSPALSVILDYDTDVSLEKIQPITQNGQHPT
Sequence of Thyrotropin-releasing hormone receptor (Homo sapiens) (P34981 whole entry, looked up): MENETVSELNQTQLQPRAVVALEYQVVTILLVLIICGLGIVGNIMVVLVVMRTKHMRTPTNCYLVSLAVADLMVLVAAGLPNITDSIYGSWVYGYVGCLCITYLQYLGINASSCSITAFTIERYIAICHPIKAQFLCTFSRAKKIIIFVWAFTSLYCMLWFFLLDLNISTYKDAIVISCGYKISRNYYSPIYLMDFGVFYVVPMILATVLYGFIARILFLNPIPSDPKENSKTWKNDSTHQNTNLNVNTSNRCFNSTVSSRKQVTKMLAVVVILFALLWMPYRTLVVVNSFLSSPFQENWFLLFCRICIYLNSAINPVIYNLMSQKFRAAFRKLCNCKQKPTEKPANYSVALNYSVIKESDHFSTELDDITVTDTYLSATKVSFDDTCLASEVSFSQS
Sequence of Thyrotropin receptor (Homo sapiens) (P16473 whole entry, looked up): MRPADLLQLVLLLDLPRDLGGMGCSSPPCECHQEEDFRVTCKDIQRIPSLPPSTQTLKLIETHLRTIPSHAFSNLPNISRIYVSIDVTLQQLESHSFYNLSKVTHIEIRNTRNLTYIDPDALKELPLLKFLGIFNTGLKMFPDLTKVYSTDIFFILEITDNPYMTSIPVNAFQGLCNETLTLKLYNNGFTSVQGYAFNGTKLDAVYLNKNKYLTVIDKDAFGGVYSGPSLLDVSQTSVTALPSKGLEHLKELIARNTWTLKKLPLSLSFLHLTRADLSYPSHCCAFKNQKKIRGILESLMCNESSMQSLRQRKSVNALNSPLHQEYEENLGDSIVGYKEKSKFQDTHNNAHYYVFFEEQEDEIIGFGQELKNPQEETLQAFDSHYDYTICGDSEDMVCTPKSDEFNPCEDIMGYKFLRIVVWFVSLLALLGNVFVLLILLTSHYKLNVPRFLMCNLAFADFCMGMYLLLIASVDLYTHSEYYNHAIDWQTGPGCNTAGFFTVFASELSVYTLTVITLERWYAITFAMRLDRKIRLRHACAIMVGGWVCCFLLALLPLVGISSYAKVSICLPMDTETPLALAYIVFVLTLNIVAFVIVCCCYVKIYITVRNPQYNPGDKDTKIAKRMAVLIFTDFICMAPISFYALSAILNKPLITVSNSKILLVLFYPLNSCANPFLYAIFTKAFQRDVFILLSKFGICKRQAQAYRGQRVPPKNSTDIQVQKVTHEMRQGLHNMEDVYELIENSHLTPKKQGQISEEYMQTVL
Sequence of Galactokinase (Homo sapiens) (P51570 whole entry, looked up): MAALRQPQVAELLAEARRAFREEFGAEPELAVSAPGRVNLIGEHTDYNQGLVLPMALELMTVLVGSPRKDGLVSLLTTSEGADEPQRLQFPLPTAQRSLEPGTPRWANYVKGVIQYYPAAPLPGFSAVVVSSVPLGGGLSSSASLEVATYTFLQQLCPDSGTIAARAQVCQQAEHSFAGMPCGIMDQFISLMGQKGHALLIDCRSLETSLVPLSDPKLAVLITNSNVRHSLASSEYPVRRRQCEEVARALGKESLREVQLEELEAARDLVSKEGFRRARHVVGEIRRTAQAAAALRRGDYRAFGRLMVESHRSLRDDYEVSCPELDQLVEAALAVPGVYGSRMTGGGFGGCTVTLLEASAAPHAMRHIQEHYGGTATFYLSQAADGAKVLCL
Sequence of Thioredoxin reductase 1, cytoplasmic (Rattus norvegicus) (O89049 whole entry, looked up): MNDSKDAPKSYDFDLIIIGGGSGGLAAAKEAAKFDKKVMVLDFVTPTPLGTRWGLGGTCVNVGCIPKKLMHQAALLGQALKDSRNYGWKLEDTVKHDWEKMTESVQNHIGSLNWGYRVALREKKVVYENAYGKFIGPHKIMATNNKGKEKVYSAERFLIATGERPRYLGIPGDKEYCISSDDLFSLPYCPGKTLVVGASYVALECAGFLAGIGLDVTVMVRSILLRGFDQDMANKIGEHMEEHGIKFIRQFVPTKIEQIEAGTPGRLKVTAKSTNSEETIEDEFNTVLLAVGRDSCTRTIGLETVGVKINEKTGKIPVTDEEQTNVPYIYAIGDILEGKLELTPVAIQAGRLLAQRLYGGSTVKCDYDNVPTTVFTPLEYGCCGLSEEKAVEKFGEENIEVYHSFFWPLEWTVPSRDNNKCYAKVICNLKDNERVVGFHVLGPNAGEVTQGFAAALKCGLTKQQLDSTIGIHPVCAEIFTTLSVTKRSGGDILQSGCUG
Sequence of Transient receptor potential cation channel subfamily V member 1 (Homo sapiens) (Q8NER1 whole entry, looked up): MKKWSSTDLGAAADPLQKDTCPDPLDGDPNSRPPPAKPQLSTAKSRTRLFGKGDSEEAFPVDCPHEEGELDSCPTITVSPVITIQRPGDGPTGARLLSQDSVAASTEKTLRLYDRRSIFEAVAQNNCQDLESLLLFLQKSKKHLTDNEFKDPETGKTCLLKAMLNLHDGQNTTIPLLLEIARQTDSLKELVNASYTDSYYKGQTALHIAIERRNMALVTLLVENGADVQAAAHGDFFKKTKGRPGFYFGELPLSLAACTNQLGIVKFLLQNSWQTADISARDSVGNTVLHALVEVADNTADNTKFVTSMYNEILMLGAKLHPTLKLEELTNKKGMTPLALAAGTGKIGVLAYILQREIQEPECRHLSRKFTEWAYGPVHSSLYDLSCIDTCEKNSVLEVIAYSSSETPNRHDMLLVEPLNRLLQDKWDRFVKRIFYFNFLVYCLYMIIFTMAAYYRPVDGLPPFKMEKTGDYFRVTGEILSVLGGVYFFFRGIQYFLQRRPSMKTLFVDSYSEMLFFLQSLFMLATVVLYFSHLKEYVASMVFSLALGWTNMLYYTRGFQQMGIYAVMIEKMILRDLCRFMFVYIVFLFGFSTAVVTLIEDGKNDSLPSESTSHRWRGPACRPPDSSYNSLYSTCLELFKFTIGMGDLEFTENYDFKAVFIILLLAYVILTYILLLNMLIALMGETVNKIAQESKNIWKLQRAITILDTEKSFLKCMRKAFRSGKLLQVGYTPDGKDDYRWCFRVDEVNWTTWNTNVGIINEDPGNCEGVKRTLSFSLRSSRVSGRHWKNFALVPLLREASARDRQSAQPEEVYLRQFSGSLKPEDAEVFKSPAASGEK
Sequence of Chromobox protein homolog 1 (Homo sapiens) (P83916 whole entry, looked up): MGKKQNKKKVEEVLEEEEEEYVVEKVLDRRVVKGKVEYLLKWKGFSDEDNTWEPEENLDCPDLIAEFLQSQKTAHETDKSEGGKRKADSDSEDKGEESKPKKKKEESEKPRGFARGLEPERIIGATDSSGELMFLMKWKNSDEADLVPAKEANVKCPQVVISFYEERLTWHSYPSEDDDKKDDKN
Sequence of M-phase phosphoprotein 8 (Homo sapiens) (Q99549 whole entry, looked up): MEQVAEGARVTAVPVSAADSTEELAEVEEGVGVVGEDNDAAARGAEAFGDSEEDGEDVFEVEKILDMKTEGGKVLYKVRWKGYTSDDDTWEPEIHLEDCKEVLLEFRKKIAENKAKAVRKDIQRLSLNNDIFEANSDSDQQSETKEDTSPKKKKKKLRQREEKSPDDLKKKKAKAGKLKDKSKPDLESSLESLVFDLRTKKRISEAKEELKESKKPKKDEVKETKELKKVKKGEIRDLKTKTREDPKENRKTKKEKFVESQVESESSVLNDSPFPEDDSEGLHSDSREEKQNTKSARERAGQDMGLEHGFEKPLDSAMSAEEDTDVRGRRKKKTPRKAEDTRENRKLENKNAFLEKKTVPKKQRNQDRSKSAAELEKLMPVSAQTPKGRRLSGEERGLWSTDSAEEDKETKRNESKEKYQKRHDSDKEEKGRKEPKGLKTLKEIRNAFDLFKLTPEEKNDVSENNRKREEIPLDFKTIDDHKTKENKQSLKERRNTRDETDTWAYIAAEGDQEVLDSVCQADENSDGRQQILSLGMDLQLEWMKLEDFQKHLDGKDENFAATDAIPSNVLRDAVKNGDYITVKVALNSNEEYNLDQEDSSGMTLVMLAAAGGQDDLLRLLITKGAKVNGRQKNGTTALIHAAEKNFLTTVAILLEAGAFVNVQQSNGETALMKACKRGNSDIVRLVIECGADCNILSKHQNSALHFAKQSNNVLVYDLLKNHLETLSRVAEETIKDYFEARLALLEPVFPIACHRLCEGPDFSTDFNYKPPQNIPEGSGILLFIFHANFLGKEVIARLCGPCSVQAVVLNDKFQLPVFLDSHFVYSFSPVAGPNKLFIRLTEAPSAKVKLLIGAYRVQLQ

N[C@@H](Cn1ccc(=O)[nH]c1=O)C(=O)O
2.76%: viability change [11]
inactive: outcome [1] | Potency [2] | Potency [3] | Potency [4] | Potency [5] | outcome [6] | Potency [7] | Potency [8] | Potency [9] | Potency [10] | Potency [11] | outcome [12]

Cc1o[nH]c(=O)c1CC(N)C(=O)O (configuration not stated)
inactive: outcome [1] | Potency [2] | Potency [3] | Potency [4] | outcome [6] | outcome [13] | Potency [14] | Potency [7] | Potency [8] | Potency [9] | Potency [10] | outcome [12] | Potency [15]

N[C@@]1(C(=O)O)CC[C@@H](C(=O)O)C1
4.39%: viability change [11]
inactive: outcome [1] | Potency [2] | Potency [4] | Potency [5] | outcome [6] | outcome [13] | outcome [16] | Potency [7] | Potency [8] | Potency [9] | Potency [10] | activation [17] -0.25% | Potency [11] | outcome [18]

C[N+]1(C)CCN(c2ccccc2)CC1
inactive: outcome [1] | Potency [2] | Potency [3] | Potency [4] | outcome [6] | outcome [13] | outcome [16] | Potency [7] | Potency [8] | Potency [9] | Potency [10] | activation [17] 0.438%

CCCN(CCC)C1CCc2cccc(O)c2C1 (configuration not stated)
inactive: outcome [1] | Potency [3] | Potency [4] | Potency [5] | outcome [6] | outcome [13] | outcome [16] | Potency [14] | Potency [7] | Potency [8] | Potency [9] | Potency [10] | activation [17] 1.12% | Potency [11] | outcome [18]
4.06%: viability change [11]

N[C@@H](CCl)C(=O)O
4.83%: viability change [11]
inactive: outcome [1] | Potency [2] | Potency [3] | Potency [4] | outcome [6] | outcome [13] | outcome [16] | Potency [14] | Potency [7] | Potency [8] | Potency [9] | Potency [10] | activation [17] 1.31% | Potency [11] | outcome [12] | outcome [18] | Potency [15]

CN1C2CCC1CC(OC(c1ccccc1)c1ccccc1N)C2 (configuration not stated)
inactive: outcome [1] | Potency [2] | Potency [3] | Potency [4] | outcome [6] | outcome [16] | Potency [14] | Potency [7] | Potency [8] | Potency [9] | Potency [10] | activation [17] 1.44% | outcome [12] | Potency [15]

CC(N)Cc1c[nH]c2ccc(O)cc12 (configuration not stated)
inactive: outcome [1] | Potency [2] | Potency [3] | Potency [4] | outcome [6] | outcome [13] | outcome [16] | Potency [14] | Potency [7] | Potency [9] | Potency [10] | activation [17] 1.38% | outcome [18] | Potency [15]

NNC(N)=O
-0.697%: viability change [11]
inactive: outcome [1] | Potency [3] | Potency [4] | Potency [5] | outcome [6] | outcome [13] | outcome [16] | Potency [14] | Potency [7] | Potency [8] | Potency [9] | Potency [10] | activation [17] 0.625% | Potency [11] | outcome [18] | Potency [15]
